SMN2 splice enh: increases expression of the SMN2 splice variant; 210,000 tested, 2.8% active; AID 1458; HEK293 SMN2-luciferase splicing reporter, luminescence, 30-36 h; Potency, µM (doses to about 46.1 µM), inactives show at the top dose activity change, positive = activation, hits mostly activators; further: % of control where 0% means no effect; nearly all actives have a fitted effect of over 55% in size
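HEK293 cells carry an SMN2 […]–luciferase reporter in which exon 7 inclusion puts luciferase in frame. Cells were plated 10-12 h before compound addition, then incubated 30-36 h at 37C. ONE-Glo luminescence was read; sodium butyrate at 4.5 mM final served as control.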
ELG1 DNA repair: inhibitors of ELG1-dependent DNA repair in HEK293T cells | 330,000 tested, 2.3% active | HEK293T ELG1-luciferase reporter, luminescence, 16 h; DNA damage induced by 5-fluorouridine | AID 504467 | Potency, µM (top dose mostly 46.1 µM), for the others: top-dose activity change, negative = inhibition, most hits filed as inhibitors; further: on the % scale 0 is the no-effect control and ±100 the full control effect; nearly all actives have a fitted effect of over 55% in size
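HEK293T cells expressing luciferase-tagged ELG1 (2,000/well) received 5-Fluorouridine plus compound or DMSO for 16 hr at 37 °C. Luciferase was read by ONE-Glo luminescence after 30 min at room temperature.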
FLuc modulator: counter-screen for miR-21 project: firefly luciferase inhibitors or activators; purified FLuc, Km substrates, luminescence inhibition; Potency, µM (series often up to 57.5 µM), inactives show top-dose activity change, negative = inhibition, most hits filed as inhibitors; P08659; 360,000 tested, 6.9% active;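 further: plate controls were vehicle for no effect and reference inhibitor for full effect; nearly all actives have a fitted effect of over 55% in size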
Target sequence (P08659 whole entry, looked up): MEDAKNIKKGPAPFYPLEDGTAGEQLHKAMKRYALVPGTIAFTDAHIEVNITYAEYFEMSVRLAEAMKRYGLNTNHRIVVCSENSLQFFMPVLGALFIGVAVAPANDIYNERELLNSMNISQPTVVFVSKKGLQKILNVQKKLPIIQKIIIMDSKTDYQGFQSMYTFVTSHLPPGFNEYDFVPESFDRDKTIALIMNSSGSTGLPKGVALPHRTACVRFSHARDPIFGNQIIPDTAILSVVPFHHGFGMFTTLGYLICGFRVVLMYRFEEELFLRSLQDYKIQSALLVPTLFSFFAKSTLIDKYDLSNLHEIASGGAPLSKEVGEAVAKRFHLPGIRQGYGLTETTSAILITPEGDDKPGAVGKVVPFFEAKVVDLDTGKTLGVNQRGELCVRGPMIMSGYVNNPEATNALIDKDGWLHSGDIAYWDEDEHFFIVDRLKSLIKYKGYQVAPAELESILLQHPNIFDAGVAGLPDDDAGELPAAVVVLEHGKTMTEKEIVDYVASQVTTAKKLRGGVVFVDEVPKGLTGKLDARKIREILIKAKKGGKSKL
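Purified P. pyralis luciferase, 10 nM final, with Km-level 10 uM D-luciferin and 10 uM ATP in 50 mM Tris acetate pH 7.5, 10 mM Mg acetate, 0.01% Tween-20, 0.05% BSA; 6-point qHTS titration about 60 µM downward; luminescence read.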
NPC1 prom act: activates the NPC1 promoter; Huh7 NPC1 promoter luciferase reporter, 24 h; 320,000 tested, 2.4% active; Potency, µM (doses to about 9.22 µM), for inactives: top-dose activation, hits mostly activators; AID 485313; further: % of control where 0% means no effect; nearly all actives have a fitted effect of over 60% in size
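In 1536-well qHTS, Huh7 cells harboring an NPC1 promoter–luciferase construct received compound for 24 h; activation was quantified by luminescence following luciferase reagent addition.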
Rab9 promoter act: activators of Rab9 promoter; Huh7 Rab9 promoter-luciferase reporter, luminescence, 24 h; Potency, µM (doses to about 9.22 µM), for the others: at the highest dose activation, negative = inhibition, hits mostly activators; 320,000 tested, 2.8% active; further: % of control where 0% means no effect; nearly all actives have a fitted effect of over 60% in size
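Measured in stably transfected Huh7 cells bearing a Rab9 promoter–luciferase construct: 24 h compound treatment at 37 °C, followed by luminescence detection.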
ELG1 genotox: induces genotoxicity in HEK293T cells with luciferase-tagged ELG1. HEK293T ELG1-luciferase reporter, luminescence, 16 h. Potency, µM (highest dose often 46 µM), inactives show at the top dose activity change, positive = activation, actives largely listed as activators. 330,000 tested, 1.3% active; further: % of control where 0% means no effect; nearly all actives have a fitted effect of over 60% in size
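Reporter readout depends on ELG1 protein level, which increases with genetic stress. After 16 hr compound exposure at 37 °C, luciferase activity was quantified using ONE-Glo.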
Numbers without * were called inactive; ? = inconclusive; . = no result shown; [ ] = dose if it differs, or a comment. Rows were chosen to be rich in hits. Some 9.4% of all compounds tested hit in one or more screens of this group. The call rests on the fitted dose curve; in most records, active means well fitted curve in the direction sought with a large enough effect; inconclusive means small, poorly fitted or top-dose-only effect, or another doubt; inactive means no such curve, though single readings can be large; an effect the other way counts as inactive or inconclusive. Potency means the concentration at half of the fitted maximal effect.

SMILES	SMN2 splice enh	ELG1 DNA repair	FLuc modulator	NPC1 prom act	Rab9 promoter act	ELG1 genotox
CC(=O)c1cccc(NC(=O)c2cc3nc(C)cc(C)n3n2)c1	13µM*	?	7.6µM*	?	2µM*	8.2µM*
COc1ccc(OC)c(/C=N/c2c(-c3ccc(O)c(OC)c3)nc3ccccn23)c1	-12%	26%	?	-1%	-1%	1%
COc1ccc(C(=O)CN2C(=O)COc3ccccc32)cc1	.	0%	2%	-6%	-2%	6%
CCOC(=O)CSc1ncnc2c1cnn2-c1ccc(Cl)cc1	7%	?	9.5µM*	13%	5%	17%
CC(NC(=O)c1sc2ccccc2c1Cl)C1CCCO1 (centres undefined)	11µM*	?	9.5µM*	?	?	?
COc1cccc(CNC(=O)C2CCC(CNS(=O)(=O)c3ccc(Br)s3)CC2)c1 (centres undefined)	-12%	.	3%	.	.	.
Cc1ccc(CNS(=O)(=O)c2cc3c(cc2Cl)NC(=O)CO3)o1	.	.	6%	.	.	.
CCOC(=O)c1ccc2c(c1)NCc1cccc(OC)c1O2	.	?	5.4µM*	2.5µM*	2.8µM*	?
CSc1nc2c(cnn2-c2ccccc2)c(=O)n1N	?	?	?	?	30%	18%
COc1ccc(NC(=O)CC2C(=O)N(c3ccc(C)cc3)C(=O)N2Cc2cccnc2)cc1 (centres undefined)	.	.	3%	.	.	.
COC(=O)C(C)NC(=O)c1ccc(C(C)(C)C)cc1 (centres undefined)	?	?	19µM*	21%	22%	17%
Cc1sc(NC(=O)/C=C/c2ccco2)c(C(=O)OC(C)C)c1C	.	15%	0%	-2%	-4%	3%
O=C(CCSc1ccccc1)NCCSCc1ccccc1	6%	16%	21µM*	3%	-4%	1%
CC(=O)N1CCc2cc(NC(=O)c3ccc(C)cc3)ccc21	11µM*	?	3.8µM*	?	0.56µM*	?
COc1cc(OC)cc(C(=O)Nc2cccc(NC(C)=O)c2)c1	3%	-1%	-8%	0%	-7%	-2%
O=C(O)Cc1sc(Nc2ccc(Cl)cc2)nc1-c1cccs1	14µM*	?	13µM*	?	3.5µM*	?
c1ccc(CSc2nnc(-c3cccs3)o2)cc1	?	?	12µM*	2.8µM*	?	?
O=C(O)c1ccc(-n2c(O)c(C=C3N=c4ccccc4=N3)sc2=S)cc1	.	?	13µM*	1%	-2%	-3%
Cc1ccc(S(=O)(=O)Nc2ccc3c(c2)CCCN3C(=O)c2cccs2)cc1	.	.	-19%	.	.	.
c1ccc([C@H]2CN3C(=N2)Sc2ccccc23)cc1	.	?	0.48µM*	?	2%	?
COC(=O)c1ccc(NC(=O)CSc2ncc3c(n2)-c2cc(Cl)ccc2N(Cc2ccccc2)S3(=O)=O)cc1	.	.	-1%	.	.	.
C/C(=N\NC(=O)c1ccc2ccccc2c1)c1cccs1	.	?	4.3µM*	1.1µM*	1µM*	2.1µM*
COC(=O)[C@@]1(Cc2ccccc2)[C@H]2c3cc(C(=O)N4CCCC4)n(Cc4ccc(OC)c(OC)c4)c3C[C@H]2CN1C(=O)c1ccccc1	-25%	.	.	.	.	.
COc1ccc(Nc2nc(C)nc3c2nnn3Cc2ccccc2)cc1OC	-78%	9.2µM*	0%	0%	0%	-2%
Cc1ccc2oc(Nc3nc(-c4ccccc4)cc(=O)[nH]3)nc2c1	-15%	?	?	20%	?	21µM*
SMILES	SMN2 splice enh	ELG1 DNA repair	FLuc modulator	NPC1 prom act	Rab9 promoter act	ELG1 genotox
CN1C(=O)c2ccc(C(=O)Nc3ccc4c(c3)OCO4)cc2C1=O	.	?	2.4µM*	15%	12%	?
CCN(CC)c1ccc(NC(=O)C2=CC=CN3CCS(=O)(=O)N=C23)cc1	.	?	3µM*	17%	?	12%
CC(=O)c1cccc(NC(=O)COc2ccccc2)c1	-6%	?	?	12%	-6%	?
CCOC(=O)CSc1nc2cc3c(cc2cc1C#N)OCO3	13µM*	?	3%	?	-30%	23µM*
O=C(Nc1cccc(F)c1)c1ccc2ncsc2c1	.	?	13µM*	2.2µM*	3.5µM*	16%
CC(C)COc1ccc(C(=O)Nc2cc3nn(-c4ccccc4)nc3cc2Cl)cc1	-2%	.	-2%	.	.	.
Cc1ccc(-c2cc3ccccc3nc2N2CCCC2)cc1	-32%	17%	-2%	-3%	0%	-2%
CCC(=O)Nc1nnc(/C=C/c2ccc(OC)cc2)s1	.	?	6µM*	?	?	14%
Cc1cccc(Nc2cc(C)c3c(O)cccc3n2)c1C	-4%	-10%	17µM*	14%	14%	0%
COc1ccc(-c2noc(N3CCCC(C(=O)Nc4ccc(C(C)=O)cc4)C3)n2)cc1 (centres undefined)	.	18%	11µM*	23%	27%	3%
c1ccc(OCc2nnc(-c3ccccc3)o2)cc1	13µM*	?	17µM*	?	4µM*	?
CCC(C)NC(=O)c1cc2cc(S(=O)(=O)N3CCCCC3)ccc2n1C (centres undefined)	.	.	-9%	.	.	.
Cc1ccc2nc(CN3CCN(S(=O)(=O)c4ccc(F)cc4)CC3)oc2c1	.	.	-1%	.	.	.
CC1=NN(C(N)=S)C(=O)C1N=Nc1ccc(Cl)cc1 (centres undefined)	.	?	3.4µM*	4µM*	4µM*	7.3µM*
Cn1cccc1C(=O)Nc1nc(-c2ccccn2)cs1	25%	?	8.5µM*	2µM*	1.8µM*	16%
CCC(C)(C)c1ccc2c(c1)C(=O)c1ccccc1C2=O	?	?	1.7µM*	1.6µM*	2.8µM*	?
CCOc1c2ccc(C(=O)NCCc3ccc(C)cc3)cc2nn1CC	-29%	16%	-2%	1%	-1%	4%
Cc1ccc(Cl)cc1NC(=O)Cn1nnc2sc3c(c2c1=O)CCC(C(C)(C)C)C3 (centres undefined)	-3%	.	0%	.	.	.
O=C(O)c1ccccc1NC(=O)c1ccccc1Nc1ccccc1	.	-4%	17µM*	5%	-3%	-7%
CC1(C)[C@@H](CC(=O)O)CCC[C@@H]1CC(=O)O	-12%[9.22 µM]	.	.	.	.	.
